HSP90 refold inh = HSP90 inhibitors, primary screen, cell lysate, luminescence | inhibition, % at 5.6 µM | Heat shock protein HSP 90 (rabbit reticulocyte lysate; luciferase refolding) | AID 1789, 2009 | 290,000 compounds, 0.91% hits | Rabbit reticulocyte lysate, luciferase refolding luminescence, 3 h;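 active means inhibition above the screen-wide mean plus 3 SD, computed separately per campaign, cut at about 16% in these data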;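 further: 0% = DMSO wells and 100% = 60 µM geldanamycin wells; inhibitors lower the luminescence because luciferase stays unfolded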
TROY signal inh = inhibitors of TROY-driven NF-kB signaling, primary screen, Q293 LMP1-TROYcd cells, NF-kB luciferase, uHTS; 360,000 compounds, 0.98% hits; Q293 LMP1-TROYcd NF-kB luciferase reporter, 4 h; AID 1347056, 2019; inhibition, % at 10 µM;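 active means compounds whose plate-normalised and pattern-corrected inhibition of the luciferase reporter signal at the single screening dose is 50% or more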
HSF-1 act = HSF-1 activators, primary screen, NIH3T3-HGL cells, MG132 stress, luminescence, single point; NIH3T3-HGL HSF-1 luciferase reporter, 8 h; 100% = twice DMSO control signal; activation, % at 9 µM; 300,000 compounds, 1.7% hits; AID 504408, 2011;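 active means mean replicate activation of at least 50% with a set share of replicates each reaching 50%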;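 further: 0% = median of the neutral control wells and 100% = twice that signal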
TWEAK Fn14 block = inhibitors of TWEAK-Fn14 signaling, primary screen, luciferase reporter cells, uHTS. TWEAK-stimulated Fn14 reporter cells, luciferase luminescence, 8 h. inhibition, % at 10 µM. 360,000 compounds, 2% hits. AID 1159606, 2016; in the data active means inhibition above about 50%
EBV LMP1 NFkB = EBV LMP1-driven NF-kappaB luciferase reporter inhibitors, primary screen, cell-based, luminescence, single point; LMP1-induced NF-kappaB luciferase reporter cells; inhibition, % at 12.5 µM; 350,000 compounds, 0.69% hits; AID 504558, 2011; in the data active means inhibition above about 41%;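 further: 0% = neutral control wells and 100% = reference inhibitor control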
HSF1 inh = HSF1 inhibitors in luciferase reporter cells, primary screen, cell-based, NIH3T3, luminescence; NIH3T3-HGL HSE-luciferase, MG132-induced, luminescence 8 h; stronger effect = lower value; activity change, negative = inhibition, % at 7.5 µM (by protocol); 300,000 compounds, 0.77% hits;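 active means more than half of replicate wells show activity change below -50%, luminescence cut by over half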;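 further: luciferase reports HSF-1 transcriptional activity via heat shock element; 0% = median of DMSO wells and -100% = zero luminescence signal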
* = called active by the depositor. An excerpt weighted towards active compounds, which were near 4.7% of everything screened.

`CCOc1ccc(N2CC(C(=O)Nc3ccc4c(c3)OCCO4)CC2=O)cc1` (stereo not given) gave HSP90 refold inh 6.2, TROY signal inh 60.7*, HSF-1 act -66.6, TWEAK Fn14 block 77.8*, EBV LMP1 NFkB 7.3 and HSF1 inh -64.8*.
Screening Cc1ccc(N2C(=O)Cc3ccccc3C2=O)cc1 returned HSP90 refold inh 2.4, TROY signal inh -3.8, HSF-1 act 6.5, TWEAK Fn14 block 11.0, EBV LMP1 NFkB -8.9 and HSF1 inh -4.1.
For COc1ccc(NCc2nnc(SCC(=O)Nc3cc(C)cc(C)c3)o2)cc1 the results were HSP90 refold inh 3.7, TROY signal inh 1.9, HSF-1 act 7.1, TWEAK Fn14 block -7.1, EBV LMP1 NFkB -7.5 and HSF1 inh -0.7.
`CC1(Oc2ccccc2)CCN(Cc2csc3ccccc23)C1` (stereo not given) gave TROY signal inh -7.7 and TWEAK Fn14 block -15.1.
For Cc1ccccc1NC(=O)c1nc[nH]c1C(=O)NCc1ccccc1 the results were HSP90 refold inh 3.1, TROY signal inh 12.2, HSF-1 act 58.8*, TWEAK Fn14 block 7.2, EBV LMP1 NFkB 3.8 and HSF1 inh 21.6.
For Cc1cc(N2CCN(C)CC2)nc2ccc(NC(=S)N3CCCCC3)cc12 the results were HSP90 refold inh 2.6, TROY signal inh 54.0*, HSF-1 act -23.0, TWEAK Fn14 block -8.3, EBV LMP1 NFkB -2.9 and HSF1 inh -17.3.
`Cc1cccc(N/C=C/C(=O)c2ccc(Cl)cc2)c1` gave HSP90 refold inh -1.4, TROY signal inh -23.4, HSF-1 act 29.1, TWEAK Fn14 block 13.3, EBV LMP1 NFkB -20.5 and HSF1 inh 12.4.
For COc1ccccc1-c1csc2ncnc(Sc3nnnn3C)c12 the results were TROY signal inh -8.2, TWEAK Fn14 block 22.6 and EBV LMP1 NFkB 5.9.
Nc1ccc2nc(SCc3cccc(F)c3)sc2c1 was read as HSP90 refold inh -5.7, TROY signal inh 11.8, HSF-1 act -2.3, TWEAK Fn14 block -8.0, EBV LMP1 NFkB -57.8 and HSF1 inh 0.0.
For COc1cc(Cc2cc(OC)c(O)c(OC)c2)cc(OC)c1O the results were TROY signal inh 13.1, TWEAK Fn14 block -2.8 and EBV LMP1 NFkB 0.1.
Cc1ccc(NC(=O)CCSc2nnc(-c3ccco3)o2)cc1 was read as HSP90 refold inh 0.8, TROY signal inh 0.7, HSF-1 act -8.1, TWEAK Fn14 block 3.2, EBV LMP1 NFkB 0.5 and HSF1 inh 1.1.
O=C1C=CC(=O)C(CNc2ccc(C(=O)OCc3ccccc3)cc2)=C1 was read as TROY signal inh 40.5, TWEAK Fn14 block 106.8* and EBV LMP1 NFkB -11.7.
For C[C@H](NC(=O)c1[nH]cnc1C(=O)Nc1ccc(CNC(=O)OC(C)(C)C)cc1)C(=O)OCc1ccccc1 the results were TROY signal inh 74.5*, HSF-1 act 1.5, TWEAK Fn14 block 51.9*, EBV LMP1 NFkB -1.4 and HSF1 inh 0.2.
`COc1ccc(C(=O)CC(=O)C(=O)Nc2cccc([N+](=O)[O-])c2C)cc1` gave HSP90 refold inh -3.8, TROY signal inh -3.3, HSF-1 act 58.4*, TWEAK Fn14 block 6.4, EBV LMP1 NFkB 8.9 and HSF1 inh 18.8.
`CCN1C(=O)N[C@@H](CCc2ccccc2)[C@H](C(C)=O)[C@H]1C` gave TROY signal inh -11.2, HSF-1 act 18.7, TWEAK Fn14 block 4.4, EBV LMP1 NFkB 57.6* and HSF1 inh 9.8.
Screening O=C1C=C(c2c(O)ccc3ccccc23)c2ccccc2C1=O returned TROY signal inh 48.6, TWEAK Fn14 block 101.9* and EBV LMP1 NFkB 12.0.
For Cc1ccc(S(=O)(=O)c2c(N)n(CCCO)c3nc4ccccc4nc23)cc1 the results were HSP90 refold inh 1.2, TROY signal inh 64.2*, HSF-1 act 27.2, TWEAK Fn14 block 27.7, EBV LMP1 NFkB 3.3 and HSF1 inh 11.7.
COc1ccccc1CNC(=O)c1ccc2nc3[nH]c4ccccc4c3nc2c1 was read as HSP90 refold inh 1.2, TROY signal inh -88.7, HSF-1 act 10.0, TWEAK Fn14 block 4.9, EBV LMP1 NFkB -37.4 and HSF1 inh 6.1.
Screening Cc1ccc(C(=O)Nc2cccc(Oc3ccccc3)c2)o1 returned HSP90 refold inh 8.5, TROY signal inh -15.9, HSF-1 act 58.1*, TWEAK Fn14 block 6.4, EBV LMP1 NFkB -20.8 and HSF1 inh 22.3.
COc1ccc(NS(=O)(=O)c2cc(NC(=O)CCSc3ccccc3)ccc2OC)cc1 was read as HSP90 refold inh 0.2, TROY signal inh 8.9, HSF-1 act 8.5, TWEAK Fn14 block 57.9*, EBV LMP1 NFkB -9.3 and HSF1 inh 2.8.
Screening CCCNC(=O)N(C)C[C@@H]1Oc2cc(C#CC(C)(C)O)ccc2S(=O)(=O)N([C@H](C)CO)C[C@H]1C returned TROY signal inh 3.8, TWEAK Fn14 block -4.3 and EBV LMP1 NFkB -0.3.
`O=C(CCN1C(=O)/C(=C/c2ccccc2)SC1=S)NCCCN1CCOCC1` gave HSP90 refold inh -2.1, TROY signal inh -17.0, HSF-1 act 1.2, TWEAK Fn14 block 12.6, EBV LMP1 NFkB 1.4 and HSF1 inh -1.5.
O=C(Nc1nc(-c2ccc(F)cc2)cs1)C1CCN(C(=O)c2ccc(F)cc2)CC1 was read as TROY signal inh 30.3, HSF-1 act -0.9, TWEAK Fn14 block 57.4*, EBV LMP1 NFkB 39.8 and HSF1 inh -6.1.
`COc1cc(C(=O)OCC(=O)c2cc(C)n(CC3CCCO3)c2C)cc(OC)c1C` (stereo not given) gave TROY signal inh -5.4, TWEAK Fn14 block 18.0 and EBV LMP1 NFkB 1.3.
CCOC1=C2CN(S(=O)(=O)c3ccccc3)[C@H](c3ccccc3)C[C@H]2n2c(=O)n(-c3ccccc3)c(=O)n2C1 was read as TROY signal inh 9.3 and TWEAK Fn14 block -0.1.
Cc1ccnc(NC(=O)c2cccc(OC(F)F)c2)n1 was read as HSP90 refold inh -3.7, TROY signal inh -23.1, HSF-1 act 18.8, TWEAK Fn14 block -13.1, EBV LMP1 NFkB -17.1 and HSF1 inh -1.9.
COc1ccc2c(c1)c(C(=O)CN1CCCCC1)c(C)n2C was read as TROY signal inh -17.7, HSF-1 act 72.0*, TWEAK Fn14 block -10.1, EBV LMP1 NFkB 6.5 and HSF1 inh 32.2.
